Assay outcomes deposited in PubChem by National Center for Advancing Translational Sciences (NCATS).
HT1080 IDH1KD tx: HT-1080 IDH1 knockdown cell toxicity (counter line) | HT-1080 IDH1 knockdown viability, ATP luminescence, 48 h | Potency, µM (titrated, usually from 46.1 µM), for inactives: at the top dose activity, negative = toxicity, actives largely listed as cytotoxic | 2% of 360,000 active;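 note: 0% = DMSO wells and -100% = cell-free medium wells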
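CellTiter-Glo luminescence after 48 h compound exposure at 37 degrees C of IDH1-knockdown HT-1080 cells in 5% FBS RPMI. %Activity scaled between DMSO wells and cell-free media wells, with curves fitted and assigned curve classes.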
KB-V1 cytotox: KB-V1 MDR subline cytotoxicity | KB-V1 MDR cells viability, CellTiter-Glo, 72 h | Potency, µM (titrated, usually from 46.1 µM), most hits filed as cytotoxic | 3.4% of 400,000 active | AID 1347076; note: % is set by controls: 0 for no effect and ±100 for the full control effect; nearly all actives have a fitted effect of over 60% in size
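Drug-selected KB-V1 cells, grown in DMEM lacking phenol red with 10% FBS, receive compound titrations; after three days at 37 degrees C, surviving cell ATP is quantified by CellTiter-Glo luminescence and responses normalized and curve-fitted.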
SW480 rereplic: induces DNA re-replication in SW480 colon adenocarcinoma cells. SW480 DNA re-replication, Hoechst DNA content imaging, 48 h. Potency, µM (top dose mostly 46.1 µM), without a hit: top-dose re-replication activation, actives largely listed as activators. 1.8% of 340,000 active; note: % of control where 0% means no effect; nearly all actives have a fitted effect of over 55% in size
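Quantitative HTS format with DMSO vehicle controls; 48 hr drug incubation at 37 C, then 40 min Hoechst staining and scanning imager measurement at 405 nm excitation.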
MCF10A rereplic: DNA re-replication induction in MCF 10a cells. MCF 10A DNA re-replication, Hoechst nuclear intensity, 48 h. Potency, µM (series often up to 46.1 µM), inactives show at the highest dose activity, positive = re-replication, usual class: activators. 2.9% of 350,000 active. AID 624296; note: % of control where 0% means no effect; nearly all actives have a fitted effect of over 50% in size
KB-3-1 cytotox: kills parental KB-3-1 adenocarcinoma cells; Potency, µM (highest dose often 46.1 µM), most hits filed as cytotoxic; 1.4% of 400,000 active; AID 1347075; KB-3-1 viability, CellTiter-Glo ATP luminescence, 72 h; note: % is set by controls: 0 for no effect and ±100 for the full control effect; nearly all actives have a fitted effect of over 60% in size
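Parental KB-3-1 adenocarcinoma cells in phenol-red-free DMEM with 10% FBS were pin-treated with compounds at several concentrations, incubated 72 h at 37 °C, and viability read by CellTiter-Glo luminescence; concentration-effect curves were fitted after normalization.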
HT1080NT lethal: kills 2HG-producing HT-1080-NT fibrosarcoma cells; HT-1080-NT fibrosarcoma viability, CellTiter-Glo ATP luminescence, 48 h; Potency, µM (series often up to 46.1 µM), for the others: top-dose activity, negative = less viability, usual class: cytotoxic; 1.6% of 360,000 active;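 note: NT is the 2HG producing partner of a matched IDH1 knockdown line; 0% = DMSO-treated cells and -100% = media-only wells without cells; nearly all actives have a fitted effect of over 55% in size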
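HT-1080-NT; 750 cells/well; 5% FBS RPMI; 48 h compound, 37 degrees C; CellTiter-Glo luminescence; curve fitting and curve-class assignment.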
Starred values were filed as active, the others as inactive; [ ] = remark or other dose. Compounds with a hit are over-represented: about 7.9% of the library has one in this group of screens. Calls come from the whole dose curve; as a rule, active = well fitted curve in the direction sought with a large enough effect; inconclusive = small, poorly fitted or top-dose-only effect, or another doubt; inactive = no such curve, though single readings can be large; an effect the other way counts as inactive or inconclusive. Potency is the fitted concentration of half-maximal effect.

For CCCc1cc(C(=O)N2CCCC(Nc3ccc(C)c(C)c3)C2)n(C)n1 (configuration not stated) the results were HT1080 IDH1KD tx -2%, KB-V1 cytotox inconclusive, SW480 rereplic inconclusive, MCF10A rereplic inconclusive, KB-3-1 cytotox inactive and HT1080NT lethal -5%.
CCCn1c(C)cc(C(=O)COc2ccc(C)nc2[N+](=O)[O-])c1C was read as HT1080 IDH1KD tx 3%, KB-V1 cytotox 16µM*, SW480 rereplic inconclusive, MCF10A rereplic inconclusive, KB-3-1 cytotox inactive and HT1080NT lethal 7%.
CNC(=S)NNC(=O)CCn1nc(C)c(Br)c1C was read as HT1080 IDH1KD tx 16µM*, KB-V1 cytotox inactive, SW480 rereplic inconclusive, MCF10A rereplic -2%, KB-3-1 cytotox inactive and HT1080NT lethal 11µM*.
For CCOC(=O)c1c(NC(=O)c2cc(-c3ccc(OC)c(OC)c3)on2)sc(C)c1C the results were KB-V1 cytotox inactive and KB-3-1 cytotox inactive.
`Cc1sc(N)nc1-c1cccc([N+](=O)[O-])c1` gave KB-V1 cytotox inactive and KB-3-1 cytotox inactive.
Cc1cc2c([nH]c3ccccc32)c(C)n1 was read as HT1080 IDH1KD tx -30%, KB-V1 cytotox inactive, SW480 rereplic 6%, MCF10A rereplic inconclusive, KB-3-1 cytotox inactive and HT1080NT lethal -2%.
COc1ccc(C2=NOC(C(=O)Nc3ccc4c(c3)OCCO4)C2)cc1OC (configuration not stated) was read as HT1080 IDH1KD tx 1%, KB-V1 cytotox inactive, SW480 rereplic -3%, MCF10A rereplic 6%, KB-3-1 cytotox inactive and HT1080NT lethal 7%.
Screening COc1ccc(-c2c(C)nn3c(N4CCN(c5cc(Cl)ccc5C)CC4)cc(C)nc23)cc1OC returned KB-V1 cytotox inactive and KB-3-1 cytotox inactive.
`CC(C)c1ccc(-n2nc3ccc(N)cc3n2)cc1` gave HT1080 IDH1KD tx -11%, KB-V1 cytotox inactive, SW480 rereplic 23µM*, MCF10A rereplic 23µM*, KB-3-1 cytotox inactive and HT1080NT lethal -19%.
For COc1cc(C=C(C#N)C(=O)c2ccccc2)cc(OC)c1OC the results were HT1080 IDH1KD tx 5%, KB-V1 cytotox inactive, KB-3-1 cytotox inactive and HT1080NT lethal 11%.
CCSc1nnc2c(n1)OC(c1ccc(OC)cc1OC)N(C(C)=O)c1ccccc1-2 (configuration not stated) was read as KB-V1 cytotox inconclusive and KB-3-1 cytotox inactive.
COc1ccc(C(=O)/C=C/C(=O)N(Cc2ccc(F)cc2)C(C(=O)NC2CCCCC2)c2ccncc2)c(O)c1 (configuration not stated) was read as HT1080 IDH1KD tx -10%, KB-V1 cytotox 0.73µM*, SW480 rereplic inconclusive, MCF10A rereplic 9%, KB-3-1 cytotox inconclusive and HT1080NT lethal -4%.
Screening NC(=O)C1CCN(S(=O)(=O)c2cc3c(cc2Cl)NC(=O)CO3)CC1 returned KB-V1 cytotox inactive and KB-3-1 cytotox inactive.
Screening Nc1c(-c2ccccc2)cnn1-c1cccc(C(F)(F)F)c1 returned HT1080 IDH1KD tx 8%, KB-V1 cytotox inactive, SW480 rereplic -3%, MCF10A rereplic 2%, KB-3-1 cytotox inactive and HT1080NT lethal 22%.
Screening CCCCn1nnnc1C(c1ccc(OC)cc1)N1CCN(C/C=C/c2ccccc2)CC1 (configuration not stated) returned HT1080 IDH1KD tx inconclusive, KB-V1 cytotox inactive, KB-3-1 cytotox inactive and HT1080NT lethal inconclusive.
Cc1ccc2nc(-c3sc4nc(C)cc(C)c4c3N)[nH]c2c1 was read as HT1080 IDH1KD tx 3%, KB-V1 cytotox inconclusive, SW480 rereplic 12µM*, MCF10A rereplic 10µM*, KB-3-1 cytotox inconclusive and HT1080NT lethal 3%.
`O=C(NNc1nc2ccc(F)cc2s1)c1cccc(F)c1` gave HT1080 IDH1KD tx 15µM*, KB-V1 cytotox inactive, SW480 rereplic 185%, MCF10A rereplic 19%, KB-3-1 cytotox inconclusive and HT1080NT lethal inconclusive.
`CCC(CC)C1C(C#N)=C(N)Oc2n[nH]c(-c3ccccc3)c21` (configuration not stated) gave HT1080 IDH1KD tx -20%[9.24 µM], KB-V1 cytotox inactive, SW480 rereplic 11%, MCF10A rereplic 4%, KB-3-1 cytotox inactive and HT1080NT lethal inconclusive.
CCN(CC)S(=O)(=O)c1cccc(NC(=O)COc2ccc(Cl)cc2Br)c1 was read as HT1080 IDH1KD tx -7%, KB-V1 cytotox 21µM*, SW480 rereplic 13%, MCF10A rereplic 16%, KB-3-1 cytotox inconclusive and HT1080NT lethal 4%.
For CCC1CCCCN1S(=O)(=O)c1ccc(NC(=O)c2nc(S(C)(=O)=O)ncc2Cl)cc1 (configuration not stated) the results were HT1080 IDH1KD tx 3.3µM*, KB-V1 cytotox inconclusive, SW480 rereplic inconclusive, MCF10A rereplic inconclusive, KB-3-1 cytotox inconclusive and HT1080NT lethal 4.6µM*.
`Cn1c(=O)n(CCc2ccccc2)c(=O)c2c1nc1n2CCCN1Cc1ccccc1` gave HT1080 IDH1KD tx -4%[9.24 µM], KB-V1 cytotox 21µM*, SW480 rereplic -5%, MCF10A rereplic inconclusive, KB-3-1 cytotox inactive and HT1080NT lethal 1%.
Screening CCC(C)NC(=O)c1ccc2nc(-c3cccs3)c(-c3cccs3)nc2c1 (configuration not stated) returned KB-V1 cytotox inactive and KB-3-1 cytotox 10µM*.
`CCN(CC)S(=O)(=O)c1ccc(N/N=C/c2cccnc2)nc1` gave HT1080 IDH1KD tx 6%, KB-V1 cytotox inconclusive, SW480 rereplic -10%, MCF10A rereplic 2%, KB-3-1 cytotox inactive and HT1080NT lethal 0%.
`Cc1c2c(cc3c1[nH]c1ccccc13)C=NCC2` gave HT1080 IDH1KD tx inconclusive, KB-V1 cytotox inconclusive, SW480 rereplic inconclusive, MCF10A rereplic 21µM*, KB-3-1 cytotox inconclusive and HT1080NT lethal -12%.
Screening COc1cnc(-c2ccccn2)nc1NC(C)C returned HT1080 IDH1KD tx inconclusive, KB-V1 cytotox 7.3µM*, SW480 rereplic 6.5µM*, MCF10A rereplic 23µM*, KB-3-1 cytotox inconclusive and HT1080NT lethal inconclusive.
